Rows were chosen to be rich in hits. Some 5.7% of all compounds tested hit in one or more screens of this group.
TGFb SMAD3 inh: inhibitors of TGF-b signaling | 410,000 compounds, 1.2% hits | HepG2 CAGA-GFP TGF-b/SMAD3 reporter, GFP fluorescence, 18 h; TGF-beta stimulated, 500 pg/mL final | Potency, µM (doses to about 46.1 µM), most hits filed as inhibitors | AID 588855; further: nearly all actives have a fitted effect of over 65% in size
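GFP signal (ex488/em500-530) from TGF-beta-stimulated HEPG2 CAGA-GFP cells, 500 pg/mL final, 18 h at 37 degrees C in DMEM plus 1% FBS, normalized to unstimulated and DMSO-stimulated controls.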
HepG2 tox-1: kills HepG2 cells in TGF-b inhibitor counter-screen; HepG2 CAGA-GFP viability, ATP luminescence, 18 h; Potency, µM (series often up to 46.1 µM), hits mostly cytotoxic; 410,000 compounds, 0.76% hits
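CellTiter-Glo luminescence gave cytotoxicity after 18 hours at 37 degrees C. The cells were HepG2 CAGA-GFP in 1% FBS DMEM, stimulated with 500 pg/mL TGF-beta after compound addition. %Activity was normalised to no-cell wells (complete cell-killing) and DMSO (no toxicity), and curves were fitted and classified.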
S2 tox: viability counter-screen for ATXN expression inhibitors; S2 cells (HEK-293 line with an ATXN2-luciferase reporter) viability, CellTiter-Fluor protease fluorescence, 24 h; 400,000 compounds, 0.49% hits; Potency, µM (highest dose often 56.7 µM), actives largely listed as cytotoxic; AID 651635; further: nearly all actives have a fitted effect of over 40% in size
IL-1B inflam inh: inflammasome signaling inhibition, IL-1 beta readout; activity change, % at 57.5 µM; 360,000 compounds, 4.7% hits; AID 743279; THP-1 LPS/ATP IL-1B secretion, AlphaLISA, 16 h; stronger effect = lower value; in the data active means activity change below about -50%; inconclusive means mostly about -30% to -49%
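Secreted IL-1B measured by AlphaLISA bead assay after 16 h compound exposure of THP-1 cells; compounds (final up to 57.5 uM) added 1 h before LPS (250 ng/mL) and ATP (1.25 mM) stimulation; lower signal means less secretion.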
ATXN2 expr inh: inhibitors of ATXN2 expression; HEK-293 ATXN2-luciferase reporter, luminescence, 24 h; Potency, µM (titrated, usually from 57 µM), most hits filed as inhibitors; 360,000 compounds, 0.72% hits; further: nearly all actives have a fitted effect of over 55% in size
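ATXN2-luciferase reporter cells (luciferase flanked by upstream and downstream ATXN2 gene portions) were treated 24 h at 37 °C with compounds at up to 57 uM. SteadyGlo luminescence gave expression; GF-AFC fluorescence gave viability.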
TGFb confirm: confirmation of TGF-b signaling inhibitors in HepG2 reporter cells | shares compounds with TGFb SMAD3 inh | HepG2 CAGA-GFP TGF-b reporter, GFP fluorescence, 18 h; cells stimulated with TGF-beta, 500 pg/mL | Potency, µM (doses to about 46.1 µM), usual class: inhibitors | 1,600 compounds, 63% hits | AID 720534; further: nearly all actives have a fitted effect of over 65% in size
HepG2 tox-2: toxic to HepG2 cells in TGF-b counterscreen. shares compounds with TGFb SMAD3 inh. HepG2 CAGA-GFP viability, ATP luminescence, 18 h; cells stimulated with TGF-beta, 500 pg/mL. Potency, µM (highest dose often 46.1 µM), actives largely listed as inhibitors. 1,600 compounds, 27% hits; further: nearly all actives have a fitted effect of over 70% in size
CCL64 TGFb inh: blocks TGF-b signaling in CCL64 reporter cells; shares compounds with TGFb SMAD3 inh; CCL64 CAGA-GFP reporter, TGF-b stimulated, GFP fluorescence, 18 h; Potency, µM (top dose mostly 46.1 µM), hits mostly inhibitors; 1,600 compounds, 41% hits; further: nearly all actives have a fitted effect of over 65% in size
TGFb COP inh: validation of TGF-b inhibitors in HepG2 COP promoter reporter | shares compounds with TGFb SMAD3 inh | HepG2 COP-GFP TGF-b reporter, GFP fluorescence, 18 h; cells stimulated by added recombinant TGF-beta | Potency, µM (top dose mostly 46.1 µM), hits mostly inhibitors | 1,600 compounds, 3% hits | AID 720537; further: nearly all actives have a fitted effect of over 70% in size
Numbers stand for hits; i = inactive; ? = inconclusive; nt = not tested or not shown. Unless noted, the call rests on the fitted dose curve; in most records, active means well fitted curve in the direction sought with a large enough effect; inconclusive means small, poorly fitted or top-dose-only effect, or another doubt; inactive means no such curve, though single readings can be large; an effect the other way counts as inactive or inconclusive.

SMILES	TGFb SMAD3 inh	HepG2 tox-1	S2 tox	IL-1B inflam inh	ATXN2 expr inh	TGFb confirm	HepG2 tox-2	CCL64 TGFb inh	TGFb COP inh
C=CCC[C@H](Cc1ccc(F)cc1)C(=O)OC[C@@H](Cc1c[nH]c2ccccc12)NC(=O)[C@H](CC=C)CC(=O)N(CCO)Cc1ccccc1	11µM	i	20µM	?	?	12µM	?	18µM	i
CCCc1cc(=O)oc2c3c(cc(OCC(=O)N[C@@H](C)C(=O)O)c12)OC(C)(C)CC3	i	i	i	i	i	nt	nt	nt	nt
C=C(C)c1cccc(C(C)(C)NC(=O)Nc2nnc(C(C)C)s2)c1	8.91µM	i	?	i	nt	?	i	i	i
Cc1ccccc1NNC(=O)C(=O)NNc1ccccc1C	i	i	i	i	nt	nt	nt	nt	nt
O=C(NCCc1nnc2n1CCN(Cc1ccc(F)c(F)c1)CC2)c1ccoc1	nt	nt	i	nt	nt	nt	nt	nt	nt
CC(C)C[C@H]1CNC(=S)N1CC1CCCN1C[C@H](Cc1ccccc1)N1C[C@H](Cc2ccc(O)cc2)N(CC2CCCCCC2)C1=S (some centres undefined)	6.31µM	i	i	-67.4	i	14.6µM	?	5.8µM	i
CN(CCOc1ccccc1)C(=O)C1CCN(C(=O)c2ccc(F)cc2)CC1	?	i	i	i	i	i	i	i	i
O=S(Cc1ccc(Br)cc1)Cc1nnc(SCc2ccc(Br)cc2)n1-c1ccccc1 (centres undefined)	8.91µM	i	i	-58.2	i	20.6µM	?	?	i
CCN(CC)C(=O)c1nc[nH]c1C(=O)N1CCN(c2ccccc2)CC1	?	i	i	i	i	i	i	i	i
FC(F)Oc1ccc(-c2csc(=Nc3cccnc3)n2CC2CCCO2)cc1 (centres undefined)	?	i	i	i	i	i	i	i	i
COC(=O)C1=C(Cn2cnc3ccccc32)NC(=O)NC1c1cc(C)ccc1C (centres undefined)	i	i	i	i	i	nt	nt	nt	nt
COc1ccc(S(=O)(=O)N2CCC(C(=O)N3CCc4ccccc4C3)CC2)cc1Cl	?	i	i	?	i	?	i	?	i
O=c1c(N2CCN(c3cccc(Cl)c3)CC2)csc2ccccc12	i	i	?	nt	?	nt	nt	nt	nt
COCCN1CCN(C(=O)c2cnn(-c3nccc(-c4ccccc4OC)n3)c2-c2ccco2)CC1	nt	nt	i	nt	nt	nt	nt	nt	nt
Fc1ccc(C(Nc2ccccc2Cl)c2nnc(-c3ccccc3Cl)o2)cc1 (centres undefined)	i	i	i	nt	i	nt	nt	nt	nt
NC(=O)CC(NC(=O)c1ccc(Br)cc1)c1ccc(N2CCC(Cc3ccccc3)CC2)c([N+](=O)[O-])c1 (centres undefined)	10µM	i	i	i	i	?	21µM	?	i
CSc1ncccc1C(=O)NCCN1Cc2ccccc2OC(c2ccccc2F)C1 (centres undefined)	nt	nt	i	nt	nt	nt	nt	nt	nt
CCc1ccc(C(=O)CC2(O)C(=O)N(CCc3ccccc3)c3ccc(Cl)cc32)cc1 (centres undefined)	13µM	20µM	?	nt	?	nt	nt	nt	nt
CCCC(=O)NC(=S)Nc1cccc(Cl)c1N1CCCCC1	7.9µM	i	?	i	?	15µM	?	?	i
Nc1c(N(CCC2=CCCCC2)C(=O)CCCOc2ccccc2)c(=O)[nH]c(=O)n1Cc1ccccc1	i	i	?	i	i	nt	nt	nt	nt
CC(C)(C)CN1CCN(Cc2nc(-c3ccc(F)cc3)cs2)CC1CCO (centres undefined)	?	i	i	i	i	?	?	i	i
O=CNc1cc(-c2ccoc2)cn2c(-c3ccc(F)cc3)cnc12	10µM	i	i	i	i	?	i	?	i
CNC(C)[C@@H]1CC[C@@H](N)[C@@H](O[C@H]2[C@H](O)[C@@H](O[C@H]3OC[C@](C)(O)[C@H](NC)[C@H]3O)[C@H](N)C[C@@H]2N)O1 (some centres undefined)	nt	nt	i	nt	nt	nt	nt	nt	nt
CCOc1ccc2nc3cc(NCc4ccc(OC)cc4)ccc3c(N)c2c1	7.94µM	10µM	i	i	nt	3.26µM	7.31µM	?	i
CCOc1ccc(NC(=O)CSc2ncc3c(n2)-c2ccccc2N(C)S3(=O)=O)cc1	i	i	i	nt	i	nt	nt	nt	nt
SMILES	TGFb SMAD3 inh	HepG2 tox-1	S2 tox	IL-1B inflam inh	ATXN2 expr inh	TGFb confirm	HepG2 tox-2	CCL64 TGFb inh	TGFb COP inh
CC(C)c1ccc(NC(=O)CSc2nc(=O)n(Cc3ccccn3)c3c2CCC3)cc1	?	i	nt	nt	nt	nt	nt	nt	nt
OCC1(CCc2ccccc2)CCCN(C/C=C/c2ccccc2)C1 (centres undefined)	i	i	i	?	i	nt	nt	nt	nt
CC(C)N(C(=O)[C@H]1C[C@H](CC(=O)NCCc2ccccn2)C(=O)N2CCc3c([nH]c4cc(-c5ccco5)ccc34)[C@]12C)C(C)C	?	i	?	?	?	nt	nt	nt	nt
O=C(O)c1ccc(NC2=C/C(=N/S(=O)(=O)c3ccccc3)c3ccccc3C2=O)cc1	5.6µM	4µM	nt	-97	35µM	6.5µM	18µM	12µM	?
COc1cccc(-c2nn(C)c3sc(C(=O)Nc4ccc5c(c4)OCCO5)cc23)c1	i	i	i	nt	i	nt	nt	nt	nt
C[C@@H]1CCCCO[C@H](CN(C)Cc2ccc(Cl)c(Cl)c2)[C@H](C)CN([C@@H](C)CO)C(=O)c2cc(NC(=O)Nc3ccc(F)cc3)ccc2O1	10µM	i	?	?	?	5.8µM	?	5.8µM	i
CCCCCCCCCC[n+]1cccc2cc(Br)ccc21	?	i	nt	nt	nt	nt	nt	nt	nt
COc1cc(/C=N/NC(=O)c2nc(-c3ccccc3)n(-c3ccccc3)n2)ccc1O	?	i	i	i	i	nt	nt	nt	nt
Cc1ccc(NC(=O)c2cc(S(=O)(=O)NCCc3ccccc3)ccc2F)cc1Cl	i	i	i	-88	i	nt	nt	nt	nt
COc1ccc(OC)c2sc(NC(=O)CCS(=O)(=O)c3ccccc3)nc12	?	i	?	i	i	2.3µM	16µM	4.6µM	i
CCCCOc1ccc(CSCCNC(=S)Nc2ccccc2)cc1	7.94µM	i	?	i	i	?	i	i	i
COc1cc(/C=C2\COC/C(=C\c3cc(OC)c(OC)c(OC)c3)C2=O)cc(OC)c1OC	0.63µM	3.5µM	?	-99	3.2µM	1.3µM	1.3µM	1.3µM	i
CCCOc1ccccc1N/C(=N/c1nc(C)cc(C)n1)NC(=O)COc1ccc(OC)cc1	10µM	i	i	?	i	13µM	i	?	i
CCc1ccc(C(=O)c2c(N)c(-c3nc(-c4ccc5c(c4)OCO5)cs3)c3ccccn23)cc1	i	i	nt	nt	nt	nt	nt	nt	nt

Screening data (PubChem)
